According to the supplement of paper PMC3334620:
In all, about 33,000 sequences were measured (“E-score (-0.5 to 0.5)”: median about -0.016, highest 2% from about 0.31 on). For the sample, the highest values were picked, then their nearest neighbours and some sequences at random.

target: Cst6 (UniProt P40535); assay: PBM E-score (8-mer binding enrichment) (E-score (-0.5 to 0.5)); higher = stronger / more preferred TF binding; conditions: protein concentration: 200 nM; construct: GST-DNA-binding domain
Experimental: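 Universal 'all 10-mer' protein binding microarrays (Agilent AMADID 015681) probed with GST-tagged S. cerevisiae TFs (full-length or DBD) made by in vitro transcription/translation (PURExpress), about 100-200 nM. Bound TF was detected with fluorescent anti-GST. Each ungapped 8-mer (which stands for itself and its reverse complement) is scored by the PBM enrichment score (E-score), a modified Wilcoxon-Mann-Whitney statistic from -0.5 to +0.5, computed with the Universal PBM Analysis Suite. Scale: above 0.35 generally sequence-specific binding.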

Chain of UniProt P40535 (P40535 whole entry, the tested form may be a part): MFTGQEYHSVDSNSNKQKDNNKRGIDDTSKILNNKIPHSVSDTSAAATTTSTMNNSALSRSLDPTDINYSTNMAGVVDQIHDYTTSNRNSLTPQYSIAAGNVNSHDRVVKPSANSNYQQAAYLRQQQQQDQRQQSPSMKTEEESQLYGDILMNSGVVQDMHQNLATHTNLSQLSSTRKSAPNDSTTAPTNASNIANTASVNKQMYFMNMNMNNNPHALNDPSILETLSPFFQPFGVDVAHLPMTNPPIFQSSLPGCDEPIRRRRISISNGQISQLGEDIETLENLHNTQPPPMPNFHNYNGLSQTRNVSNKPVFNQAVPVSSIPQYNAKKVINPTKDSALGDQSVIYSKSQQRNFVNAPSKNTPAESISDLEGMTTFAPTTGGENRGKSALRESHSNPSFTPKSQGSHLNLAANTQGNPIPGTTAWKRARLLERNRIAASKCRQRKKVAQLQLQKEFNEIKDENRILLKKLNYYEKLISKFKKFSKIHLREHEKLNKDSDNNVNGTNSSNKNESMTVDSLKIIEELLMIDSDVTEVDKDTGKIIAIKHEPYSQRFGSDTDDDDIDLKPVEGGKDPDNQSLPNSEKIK

| Sequence | PBM E-score |
| --- | --- |
| CCGTCAGG | -0.107 |
| AAGTTCAC | -0.0134 |
| AGGTCATC | 0.231 |
| CCGGCTCG | -0.128 |
| GTCACCAC | 0.373 |
| GAAATGAA | 0.237 |
| AAATGATT | 0.294 |
| CTCATGAG | 0.079 |
| AGGGCGCA | -0.0682 |
| GTTACATA | 0.228 |
| CGCCATGC | 0.0733 |
| CCGTCACC | 0.411 |
| AGAGCTCA | -0.192 |
| ATAATATC | 0.219 |
| ACACGGAC | -0.00107 |
| CGTCAGAG | 0.365 |
| AGGCGCCG | 0.325 |
| AAGTAAAA | 0.148 |
| AGCAGAAC | -0.0649 |
| CTCGAAAC | 0.0781 |
| GAGCCTGC | -0.173 |
| CGACATCA | 0.411 |
| GCGTAACC | 0.14 |
| ATTGATGA | 0.296 |
| GAATATTA | 0.188 |
| GTTACGCA | 0.266 |

| Sequence | PBM E-score |
| --- | --- |
| AATGAAAT | 0.37 |
| GTTTAATA | 0.202 |
| AGACATCA | 0.0931 |
| TCATCACA | 0.252 |
| CTCACGGC | 0.105 |
| AGCTGACC | -0.126 |
| ACTCGTCC | -0.094 |
| GTTGTTCA | 0.0498 |
| ATATCATC | 0.337 |
| AGGGACGA | 0.0201 |
| CCCGTTCC | -0.132 |
| AAGTGACG | 0.45 |
| GCGACGGA | -0.224 |
| AGGCGTCA | 0.256 |
| ACGTCACG | 0.49 |
| CCAGTTCG | -0.0928 |
| TACGTAGA | 0.224 |
| CGGTCGTA | -0.304 |
| GACGTATA | 0.322 |
| GCGCTGCA | -0.0118 |
| ATGTCTTC | -0.153 |
| ACTGGGGG | -0.426 |
| AGATGACC | 0.0152 |
| CTTACATC | 0.365 |
| ACCTTTGC | -0.095 |
| AGCCTCGC | -0.0857 |

| Sequence | PBM E-score |
| --- | --- |
| ACGATGCA | -0.00326 |
| CGTCATCA | 0.487 |
| ACGTTAGG | 0.112 |
| ATCGTCTC | -0.0844 |
| TCGCGACA | -0.202 |
| ACGTAAAA | 0.354 |
| ACGAGTAA | 0.141 |
| GCGTAAAA | 0.0958 |
| GGACGACA | 0.0793 |
| CATGATCA | 0.231 |
| ACGGCAGA | 0.064 |
| CATCATCA | 0.409 |
| AAATTATA | 0.278 |
| AGTCAATA | 0.0835 |
| GAGACGAA | -0.099 |
| CTGACGTC | 0.482 |
| TAAATAAA | 0.289 |
| GGTCATAC | 0.151 |
| AGACGCCA | -0.108 |
| AATTGTTG | 0.0795 |
| GGTACGTA | 0.136 |
| ACGGTGAG | -0.0622 |
| AATTATCT | 0.161 |
| TACGAAAA | 0.233 |
| ACCAAACA | 0.277 |
| ATCATTAC | 0.375 |

| Sequence | PBM E-score |
| --- | --- |
| TGCGTCCA | -0.0683 |
| CATCACCG | 0.305 |
| CAGACTTA | -0.094 |
| ACGTCAGC | 0.482 |
| ACACGTAC | -0.0236 |
| AATATGAG | 0.132 |
| CGCTGACG | 0.384 |
| ATATGACC | 0.108 |
| CTCGTTCA | 0.022 |
| CAGCGGTA | 0.0522 |
| GGAGACGA | -0.0641 |
| TATGATCA | 0.207 |
| CCGGCGCA | -0.107 |
| TGCGTCAA | 0.318 |
| ATGCATTA | 0.255 |
| CGACGTCA | 0.491 |
| AAGTAAAT | 0.214 |
| GGAAACCC | -0.147 |
| CGTAATAA | 0.325 |
| AACAATCA | 0.287 |
| TCGCTCAA | -0.091 |
| AAATTACC | 0.199 |
| GGGCTCGA | -0.112 |
| CAACGTCA | 0.471 |
| ATTTGTGG | 0.0944 |
| CTTCTTAC | -0.0252 |

| Sequence | PBM E-score |
| --- | --- |
| TCGTATAA | 0.145 |
| CATGTCAC | 0.36 |
| TGTCGTAA | 0.303 |
| CACTGACG | 0.371 |
| ACTTGCCC | -0.215 |
| AGAACAAG | 0.113 |
| AAATTCGT | 0.306 |
| CAGCCCAG | -0.383 |
| ATACGGCA | 0.394 |
| AATGACCT | 0.25 |
| AGGTTGAC | 0.0459 |
| TAATGATA | 0.387 |
| GATTACGA | 0.364 |
| ACGGCGTG | 0.314 |
| TCGCGCAA | 0.15 |
| ATTACGTA | 0.49 |
| GTTGCCCA | -0.135 |
| GGGATGTA | -0.0844 |
| CCATCACC | 0.15 |
| AAAAGTGT | 0.0733 |
| CTACCGTA | 0.0736 |
| ACTTGCGC | -0.0133 |
| CTGCTCCC | -0.174 |
| CATCATTC | 0.223 |
| GTCCGAGA | 0.0681 |
| TCTCATCA | 0.181 |

| Sequence | PBM E-score |
| --- | --- |
| CGGTCATC | 0.085 |
| ACAATAGC | -0.178 |
| CGTACGCC | 0.111 |
| ATCATGCA | 0.109 |
| AGATTCAC | -0.122 |
| CTCACCGA | 0.048 |
| GCGTAAAC | 0.168 |
| ACAAGAAA | 0.237 |
| AAGCTATG | -0.0495 |
| CATCGTCG | -0.112 |
| AGTACCTA | 0.00893 |
| AACTTGCT | -0.117 |
| AACCATCC | -0.0939 |
| AAGTAACG | 0.0219 |
| CCTATGAC | 0.221 |
| ATTCCATC | 0.199 |
| AAATACAC | 0.141 |
| GGCACGTA | 0.119 |
| CAGACAGG | -0.15 |
| AGACGTAA | 0.371 |
| AACTGTGT | 0.0284 |
| GCACGTCA | 0.459 |
| ATCATGAG | 0.146 |
| GGTCACCA | -0.148 |
| AGAGTCAT | -0.0245 |
| AATTACCG | 0.196 |

| Sequence | PBM E-score |
| --- | --- |
| ATGACAAC | 0.302 |
| ATAATGGA | 0.109 |
| AGTCAACG | -0.102 |
| ATAATATG | 0.273 |
| GACATTTA | 0.115 |
| CGATGACA | 0.383 |
| CCTTACCA | -0.119 |
| ACGACCGT | -0.238 |
| AGGGCAGA | -0.248 |
| CCGATAAA | 0.0173 |
| AAGCCGAC | -0.231 |
| ATCGTCAC | 0.401 |
| CGGTCACC | 0.0497 |
| AACATCCT | -0.0218 |
| AATTTTAC | 0.326 |
| CAATATCA | 0.126 |
| CATCTATA | 0.162 |
| ATACGTCA | 0.494 |
| GAGTTACC | -0.0903 |
| GGAAGAGA | -0.106 |
